# Assay results from PubChem BioAssay (NCATS).
# Several values for one entry are separate records, joined by “and”; a condition that tells them apart may be missing. Equal entries are not always repeated. Inconclusive results are not listed. Where a structure was tested more than once in an assay, its records may differ in their call. Activity calls are given as the source filed them. The call rests on the fitted dose curve; in most records, active means well fitted curve in the direction sought with a large enough effect; inconclusive means small, poorly fitted or top-dose-only effect, or another doubt; inactive means no such curve, though single readings can be large; an effect the other way counts as inactive or inconclusive.
# Biological target: Guanine nucleotide-binding protein G(i) subunit alpha-1 (Homo sapiens) (UniProt P63096)
# Sequence (P63096 whole entry, looked up): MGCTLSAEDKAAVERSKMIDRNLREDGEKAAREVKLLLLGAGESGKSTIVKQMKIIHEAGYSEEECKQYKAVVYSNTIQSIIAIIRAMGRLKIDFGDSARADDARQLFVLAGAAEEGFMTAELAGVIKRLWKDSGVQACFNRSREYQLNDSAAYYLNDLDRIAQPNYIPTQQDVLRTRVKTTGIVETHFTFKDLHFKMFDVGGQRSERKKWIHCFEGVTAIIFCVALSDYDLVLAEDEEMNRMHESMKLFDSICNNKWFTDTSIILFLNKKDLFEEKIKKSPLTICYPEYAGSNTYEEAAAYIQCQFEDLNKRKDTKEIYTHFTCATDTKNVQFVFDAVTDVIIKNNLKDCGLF
# Test: qHTS Assay for Inhibitors of RGS12 GoLoco Motif Activity (Green Fluorophore) (AID 879);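 further: 0% = labeled peptide with Gαi1 and full inhibition = labeled peptide alone without protein; negative values mean loss of peptide binding seen as reduced polarization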
# Conditions: Galphai1/FITC-RGS12 GoLoco peptide, fluorescence polarization; series mostly up to 57.1 µM; activity, negative = inhibition: at the top concentration
# In short: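 A drop in FITC polarization marked displacement of the FITC-tagged RGS12 GoLoco peptide (10 nM) from Gαi1 (50 nM). Compounds were incubated 10 min at room temperature in Tris pH 7.5 buffer containing 150 mM NaCl, 0.1 mM GDP and 0.05% NP40; unlabeled peptide titration served as control.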
row,Structure (SMILES),"activity, negative = inhibition"
1,Oc1ccccc1O,-20.8% (inactive)
2,O=c1[nH]c2cc([N+](=O)[O-])c([N+](=O)[O-])cc2[nH]c1=O,-20.9% (inactive)
3,N.N.O=C(O)C1(C(=O)O)CCC1.[Pt],48.5% (inactive)
4,Cc1ccc(O)c(N=Nc2ccccc2)n1,-2.1% (inactive)
5,O=C(Nc1ccccc1)c1cc([N+](=O)[O-])ccc1Cl,-11.8% (inactive)
6,COC(=O)c1c(C)[nH]c(C)c1C(=O)c1ccccc1Cc1ccccc1,-12.1% (inactive)
7,c1cnc2c(c1)ccc1cccnc12,-19.9% (inactive)
8,O=C(O)c1cc(=O)c2c(Cl)cc(Cl)cc2[nH]1,-15.3% (inactive)
9,Cn1cc(C2=C(c3ccc(Cl)cc3Cl)C(=O)NC2=O)c2ccccc21,45% (inactive)

# Biological target: Cytochrome P450 2C9 (Homo sapiens) (UniProt P11712)
# Sequence (P11712 whole entry, looked up): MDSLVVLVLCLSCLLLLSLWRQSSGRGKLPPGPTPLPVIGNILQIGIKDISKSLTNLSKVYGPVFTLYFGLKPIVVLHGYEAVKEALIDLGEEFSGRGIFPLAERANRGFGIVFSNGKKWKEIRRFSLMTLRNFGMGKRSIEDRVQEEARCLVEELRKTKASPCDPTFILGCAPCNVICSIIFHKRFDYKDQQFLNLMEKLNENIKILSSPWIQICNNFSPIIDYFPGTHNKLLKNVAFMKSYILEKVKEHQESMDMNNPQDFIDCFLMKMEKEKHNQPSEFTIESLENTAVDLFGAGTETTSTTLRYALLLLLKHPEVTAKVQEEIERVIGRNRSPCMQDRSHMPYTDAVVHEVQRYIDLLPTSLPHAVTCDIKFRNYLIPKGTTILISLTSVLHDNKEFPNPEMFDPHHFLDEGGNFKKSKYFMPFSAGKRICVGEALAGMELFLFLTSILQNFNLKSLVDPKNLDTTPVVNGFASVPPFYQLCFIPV
# Test: qHTS Assay for Inhibitors and Substrates of Cytochrome P450 2C9 (AID 883); further: nearly all actives have a fitted effect of over 60% in size; further: potency means the concentration at half of the fitted maximal effect; on activity change, negative = inhibition: on the % scale 0 is the no-effect control and ±100 the full control effect
# Conditions: recombinant CYP2C9, luciferin-H luminescence, 60 min; series mostly up to 57.1 µM; activity change, negative = inhibition: at the top concentration
# In short: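 Luminescent read-out of deoxyluciferin hydroxylation, normalized to 57uM sulphaphenazole (AC100). Reaction: 10nM enzyme, 100uM Luciferin-H (equal to KM), 25mM KPO4, 10 min compound preincubation, then 60 min with NADPH regeneration, both at 37C.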
Structure (SMILES),"activity change, negative = inhibition",Potency
Oc1ccccc1O,17.6% (inactive),
O=c1[nH]c2cc([N+](=O)[O-])c([N+](=O)[O-])cc2[nH]c1=O,-5.31% (inactive),
N.N.O=C(O)C1(C(=O)O)CCC1.[Pt],,3.98 µM (active)
Cc1ccc(O)c(N=Nc2ccccc2)n1,,12.6 µM (active) and inactive
O=C(Nc1ccccc1)c1cc([N+](=O)[O-])ccc1Cl,,inactive and 6.31 µM (active)
COC(=O)c1c(C)[nH]c(C)c1C(=O)c1ccccc1Cc1ccccc1,,2.51 µM (active)
c1cnc2c(c1)ccc1cccnc12,,inactive
O=C(O)c1cc(=O)c2c(Cl)cc(Cl)cc2[nH]1,48.1% (inactive),
Cn1cc(C2=C(c3ccc(Cl)cc3Cl)C(=O)NC2=O)c2ccccc21,,10 µM (active)
